SW480 rerep: A quantitative high throughput screen for small molecules that induce DNA re-replication in SW480 colon adenocarcinoma cells; SW480 DNA re-replication, Hoechst DNA content imaging, 48 h; Potency, µM (highest dose often 46.1 µM), without a hit: top-dose re-replication activation, actives largely listed as activators; 340,000 tested, 1.8% active; AID 624297, 2012; also: % of control where 0% means no effect; nearly all actives have a fitted effect of over 55% in size
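Treated cells incubate 48 hr (37 C, 5% CO2), are stained 40 min with Hoechst, and nuclear fluorescence is enumerated; a rise in nuclei with high DNA signal marks re-replication.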
KB-3-1 cytotox: qHTS assay for MDR1-selective chemotherapeutics: Primary screen using the parental adenocarcinoma cell KB-3-1 | KB-3-1 viability, CellTiter-Glo ATP luminescence, 72 h | Potency, µM (series often up to 46.1 µM), most hits filed as cytotoxic | 400,000 tested, 1.4% active | AID 1347075, 2019; also: % is scaled to controls: 0 for no effect and ±100 for the full control effect; nearly all actives have a fitted effect of over 60% in size
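Cells are dispensed, compounds pinned in, plates held at 37 °C for 72 h, then CellTiter-Glo is added and luminescence read after 10 minutes. Cell line: parental KB-3-1 in phenol-red-free DMEM, 10% FBS.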
MCF10A rereplic: A quantitative high throughput screen for small molecules that induce DNA re-replication in MCF 10a normal breast cells. AID 624296, 2012. MCF 10A DNA re-replication, Hoechst nuclear intensity, 48 h. 350,000 tested, 2.9% active. Potency, µM (highest dose often 46.1 µM), without a hit: at the highest dose activity, positive = re-replication, hits mostly activators; also: % of control where 0% means no effect; nearly all actives have a fitted effect of over 50% in size
HT1080-NT tox: qHTS for induction of synthetic lethality in tumor cells producing 2HG: qHTS for the HT-1080-NT fibrosarcoma cell line; HT-1080-NT fibrosarcoma viability, CellTiter-Glo ATP luminescence, 48 h; Potency, µM (top dose mostly 46.1 µM), for the others: top-dose activity, negative = less viability, usual class: cytotoxic; 360,000 tested, 1.6% active; AID 686970, 2013;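 also: NT is the 2HG producing partner of a matched IDH1 knockdown line; 0% = DMSO-treated cells and -100% = media-only wells without cells; nearly all actives have a fitted effect of over 55% in size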
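Read-out is CellTiter-Glo luminescence after 10 minutes at room temperature, following 48 hours' compound treatment of HT-1080-NT cells (750 cells/well, RPMI, 5% FBS, 37 degrees C).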
KB-V1 MDR tox: qHTS assay for MDR1-selective chemotherapeutics: Primary screen using the drug-selected MDR subline cells KB-V1. KB-V1 MDR cells viability, CellTiter-Glo, 72 h. Potency, µM (highest dose often 46.1 µM), usual class: cytotoxic. 400,000 tested, 3.4% active. AID 1347076, 2019; also: % is scaled to controls: 0 for no effect and ±100 for the full control effect; nearly all actives have a fitted effect of over 60% in size
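Compound-treated KB-V1 multidrug-resistant cells, 72 h, 37 degrees C; viability by CellTiter-Glo. Fitted qHTS curves give the values.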
HT1080 IDH1KD tx: qHTS for induction of synthetic lethality in tumor cells producing 2HG: qHTS for the HT-1080-IDH1KD cell line | 360,000 tested, 2% active | Potency, µM (top dose mostly 46.1 µM), for the others: top-dose activity, negative = toxicity, usual class: cytotoxic | HT-1080 IDH1 knockdown viability, ATP luminescence, 48 h;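 also: 0% = DMSO wells and -100% = cell-free medium wells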
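% activity derives from luminescence (CellTiter-Glo), normalised to DMSO and no-cell wells. HT-1080-IDH1KD cells, 750/well, had 48 h compound exposure at 37 °C.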
Numbers without * were called inactive; i = inactive; ? = inconclusive; . = no result shown. An excerpt weighted towards active compounds, which were near 8% of everything screened. Calls follow the shape of the dose curve; as a rule, active = well fitted curve in the direction sought with a large enough effect; inconclusive = small, poorly fitted or top-dose-only effect, or another doubt; inactive = no such curve, though single readings can be large; an effect the other way counts as inactive or inconclusive. Potency is read from the fitted curve at half-maximal effect.

SMILES	SW480 rerep	KB-3-1 cytotox	MCF10A rereplic	HT1080-NT tox	KB-V1 MDR tox	HT1080 IDH1KD tx
O=C1C=CC(=O)N1c1ccc(O)cc1	21µM*	i	10µM*	-2%	?	-7%
COC(=O)c1ccc(NC(=O)C(=O)N2CCN(C(=S)Nc3ccc(C)cc3)CC2)cc1	0%	i	26%	6%	i	-11%
COc1ccc2c(=O)cc(-c3ccncc3)oc2c1OC	?	?	?	?	?	23µM*
O=C(O)Cn1cc(C(=S)N2CCOCC2)c2ccccc21	-3%	i	1%	11%	i	9%
Cc1ccc(N2C(=O)N(CC(=O)c3cc(C)ccc3C)C(=O)C2C)cc1 (stereo not drawn)	15%	?	?	-3%	16µM*	10%
Cc1nc2cccnc2n1-c1cccc(C(=O)N2CCN(c3ccc(Cl)cc3)CC2)c1	.	12µM*	.	.	i	.
Cc1c(Cl)cccc1NC(=O)Nc1cnccn1	-1%	16µM*	10%	2%	?	-2%
COc1ccc(NC(=O)c2c(NCc3cccs3)sc3c2CCCCC3)cc1	.	i	.	.	i	.
O=C(CN1C(=O)/C(=C/c2ccccc2F)SC1=S)NC1C=CS(=O)(=O)C1 (stereo not drawn)	-3%	i	8%	14%	?	13%
Cc1sc(NC(=O)Cc2ccc3c(c2)OCO3)nc1-c1ccc2c(c1)CCN2C(=O)c1cccc(F)c1	-8%	i	3%	-4%	i	-18%
N#Cc1ccc(-c2ccc3c(c2)OCO3)nc1SCC(=O)OCc1ccccc1	-2%	i	23%	6%	i	9%
Cc1ccccc1Cn1c(SCc2ccc(C(=O)NC(C)c3ccccc3)cc2)nc2ccncc21 (stereo not drawn)	.	i	.	.	i	.
COc1ccc(CNc2ccc3cc(S(=O)(=O)N4CCCCC4)ccc3n2)cc1	.	?	.	.	i	.
CSc1ccccc1NC(=O)CN1c2ccccc2CC1C (stereo not drawn)	8.2µM*	i	?	-4%	i	-11%
COc1ccc(C(O)(CCC(C)C)C(CN2CCOCC2)c2ccc(Cl)cc2)cc1 (stereo not drawn)	?	?	?	?	26µM*	?
N#CCC(=O)Nc1ccc(C(=O)OCc2ccccc2Oc2ccccc2)cc1	?	i	21µM*	-6%	?	?
Cc1nnc2c(N3CCN(c4ccc(F)cc4)CC3)nc3ccc(C(=O)c4ccccc4)cc3n12	.	i	.	.	i	.
CCN(c1ccccc1)S(=O)(=O)c1ccc(NC(=O)c2cc(=O)c3ccc(C)c(C)c3o2)cc1	.	i	.	.	i	.
COc1ccc(-n2nc(C(=O)NCC(=O)NCC3CCCO3)c3ccccc3c2=O)cc1Cl (stereo not drawn)	0%	i	6%	-10%	9.2µM*	-4%
CC1=C(C(=O)Nc2ccc(C)cc2C)C(C(C)C)n2nc(SCc3ccccc3Cl)nc2N1 (stereo not drawn)	.	i	.	.	i	.
Cc1ccc(C(=O)C(OC(=O)CNC(=O)COc2ccccc2C)c2ccccc2)cc1 (stereo not drawn)	.	i	.	.	i	.
C=CCn1c(N)c(C(=O)Nc2ccc(C)c(C)c2)c2nc3ccccc3nc21	27%	i	?	-12%	i	-19%
COc1ccc(OC)c(NC(=O)Nc2cnccn2)c1	-23%	i	2%	17%	i	3%
CC(C)CCNC(=O)c1cnn2c(C(F)(F)F)cc(-c3ccco3)nc12	0%	?	-10%	1%	11µM*	?
O=C(Cc1ccc(Cl)cc1)NC1CC(=O)N(c2ccc3c(c2)OCCO3)C1 (stereo not drawn)	.	i	.	.	i	.
SMILES	SW480 rerep	KB-3-1 cytotox	MCF10A rereplic	HT1080-NT tox	KB-V1 MDR tox	HT1080 IDH1KD tx
CC(=O)Nc1ccc(S(=O)(=O)N2CCN(c3nc(NC4CCCC4)c4ccccc4n3)CC2)cc1	?	?	?	18µM*	?	?
CC1CCCCN1C(=O)c1ccc(OC2CCN(S(=O)(=O)N(C)C)CC2)cc1 (stereo not drawn)	-2%	i	8%	-17%	23µM*	?
O=C(CCc1nc(-c2cccs2)no1)Nc1ccccc1[N+](=O)[O-]	.	i	.	.	i	.
Cc1cc(C)cc(NS(=O)(=O)c2cnc(Cl)c(Cl)c2)c1	0%	i	?	?	i	?
Cc1cccc(NC(=S)NNc2ncc(C(F)(F)F)cc2Cl)c1	4%	?	24%	-1%	15µM*	-17%
CCCc1nc2ccc(C)cn2c1Cc1ccccc1OC	.	i	.	?	?	18µM*
COc1ccc(CNC(=O)Cc2csc(Nc3nc(=S)[nH]c4ccccc34)n2)cc1	-7%	i	3%	-7%	?	-6%
CCn1ccc2cc(S(=O)(=O)N3CCC(C(=O)NCc4cccc(C)c4)CC3)ccc21	.	i	.	.	i	.
Clc1nc(-c2ccccc2)c2ccccc2n1	1%	i	5%	-2%	?	-4%
CN(C)CCNC(=O)C(=O)NCC(c1cccnc1)N1CCN(c2ccccc2)CC1 (stereo not drawn)	.	i	.	.	i	.
Cc1ccc(C(=O)COC(=O)COc2ccccc2[N+](=O)[O-])s1	-4%	i	-6%	18%	i	11%
CC(=O)N1CCN(C(=O)CSc2ncnc3sc(C)c(C)c23)CC1	-1%	?	-4%	8%	15µM*	8%
COc1cccc(NC(=S)N(CCc2c(C)[nH]c3ccc(C)cc23)Cc2cccs2)c1	?	16µM*	-2%	-4%	?	-29%
Cc1c(NC(=O)CSc2nnc3c4ccccc4n(CCc4ccccc4)c3n2)c(=O)n(-c2ccccc2)n1C	?	?	8.2µM*	?	?	?
CNC(=S)N/N=C/c1cc(Br)cc(Br)c1O	.	i	7.3µM*	?	i	23µM*
CC(C)Cc1nc2oc3c(Cl)ncnc3c2c2c1CCCC2	9%	i	29µM*	8%	i	22%

Source: PubChem BioAssay (National Center for Advancing Translational Sciences (NCATS))
